Experimental data: PubChem BioAssay (NCI)
“And” between values parts separate entries of the source, which are not always exact repeats. Identical values can stand only once. The panel holds about 83,000 compounds, 20% with a hit somewhere; the sample as a whole holds those more often.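 Percent growth is the endpoint: 0 to 100 indicates growth inhibition (40 means 60% inhibition), 0 means no net growth, and negative values indicate cell death.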 Unmarked numbers belong to inactive results. The source made the active and inactive calls. Rule for the calls: active = growth percent below 10; inactive = the rest.

Test system: HL-60(TB) leukemia
Test: NCI-60 one-dose screen, 48 h (100 = growth as untreated, 0 = no growth, -100 = all killed)
Details: 10 µM unless noted

Question: With `O=C1Nc2ccc(Cl)cc2/C1=C/c1ccc(OCc2ccccn2)cc1` as the molecule, how does the growth read?
Answer: 85%

Question: For `O=c1oc2ccccc2cc1-c1csc(N=Nc2c(O)[nH]c3ccc(Cl)cc23)n1`, which growth is on record?
Answer: 99.1%

Question: With `C/C(=C\CC/C=C(\C)CC/C=C(\C)CC[C@@H](O)C(C)(C)O)CC/C=C(\C)CC[C@@H](O)C(C)(C)O` as the molecule, how does the growth read?
Answer: -49.3% (active)

Question: How did the growth turn out when `O=C(Cc1c(-c2ccccc2[N+](=O)[O-])n(-c2ncnc3c2c(-c2ccccc2)c(-c2ccccc2)n3Cc2ccccc2)[nH]c1=O)c1ccc(Cl)c(Cl)c1` was run?
Answer: 1.19% (active)

Question: For `CN(C)c1ccc(/C=C/c2nc3ccccc3c(=O)n2CC(=O)Nc2ccc(Cl)cc2)cc1`, which growth is on record?
Answer: 95%

Question: `C=C1CCC2C3(C)COC(c4cc(F)cc(F)c4)OC3CCC2(C)C1CC(O)C1=CCOC1=O` (stereo unspecified) was tested. Which growth did it give?
Answer: 61.2%

Question: `N#Cc1cc(-c2ccc3ncnc(N4CCc5cc(F)c(Cl)cc54)c3c2)cnc1N` was tested. Which growth did it give?
Answer: 36.1%

Question: For `N#Cc1c(Cl)nc(SCc2ccc(F)cc2)nc1-c1ccc(F)cc1`, which growth is on record?
Answer: 50.2%

Question: How did the growth turn out when `S=c1nc(-c2ccccc2)cc(-c2cc3ccccc3nc2Cl)[nH]1` was run?
Answer: 8.96% (active)

Question: Which growth does the source give for `CN(C)c1ccc(/C=C/C(=O)c2ccc(NC(=O)CN3C(=O)NC(C)(c4ccccc4)C3=O)cc2)cc1` (stereo unspecified) here?
Answer: 47.5%

Question: Which growth does the source give for `COc1ccccc1C(=O)NNC(=O)CSc1nc2c(c(=O)[nH]1)CCCC2` here?
Answer: 100%

Question: With `O=C(CNc1nc(-c2ccccc2)cs1)Nc1cccc(Cl)c1` as the molecule, how does the growth read?
Answer: -2.63% (active)

Question: `CC(=O)Nc1cccc(-n2c(COc3ccc(Br)cc3)nc3ccccc32)c1` was tested. Which growth did it give?
Answer: 113% and 103%

Question: How did the growth turn out when `S=C(Nc1ccccc1)Nc1ccc(OCc2nc3ccccc3[nH]2)cc1` was run?
Answer: 20.2%

Question: For `N/C(=N\c1nc2ccccc2s1)NC(=O)Nc1ccccc1[N+](=O)[O-]`, which growth is on record?
Answer: -11.1% (active)

Question: For `COc1ccc(N=Nc2c(N)nn3c(-c4ccc5c(c4)C=S=C5)ccnc23)cc1`, which growth is on record?
Answer: 37.7%

Question: With `COc1ccc2c(c1)c(-c1cc(N)n3nc(-c4cn(C)c5ccccc45)cc3n1)cn2C` as the molecule, how does the growth read?
Answer: -33.1% (active)

Question: How did the growth turn out when `Cc1cc(=O)oc2cc(OCCCOc3ccc(/C=C/C(=O)Nc4ccccc4N)cc3)ccc12` was run?
Answer: 1.53% (active)

Question: How did the growth turn out when `Cn1c(O)c(N=Nc2nc(-c3cc4ccccc4oc3=O)cs2)c2cc(Br)ccc21` was run?
Answer: 96.6%

Question: For `Cc1cc2nc3c4ccccc4n(CCCN(C)C)c3nc2cc1C`, which growth is on record?
Answer: -40.5% (active)

Question: Which growth does the source give for `Cc1cccc(NC(=O)[C@]23CCC(C)(C)CC2C2=CCC4[C@@]5(C)C[C@@H](O)[C@H](O)[C@@](C)(CO)C5CC[C@@]4(C)[C@]2(C)CC3)c1` (stereo partly specified) here?
Answer: -14.4% (active)

Question: For `O=C(CSc1nnc(-c2c[nH]c3ccccc23)n1-c1ccccc1)Nc1ccc(C(=O)/C=C/c2ccc(Cl)cc2)cc1`, which growth is on record?
Answer: 66.8%

Question: How did the growth turn out when `COc1ccc(C2(SCCNCc3cc(N(C)C)ccn3)c3ccccc3C=Cc3ccccc32)cc1` was run?
Answer: -21.8% (active)

Question: How did the growth turn out when `CC(=O)Nc1ccc(-c2cn(-c3cccc(C(=O)Nc4cccc(OC(F)(F)F)c4)c3)nn2)cn1` was run?
Answer: 95.1%

Question: Which growth does the source give for `CC(C)CSc1nc(NCCc2c[nH]c3ccccc23)c(C#N)c(-c2ccc(Cl)cc2)n1` here?
Answer: 47.5%

Question: How did the growth turn out when `CC[C@]12C=CCN3CC[C@]4(C(=C(C(=O)OC)C1)Nc1cc(OC)c([C@@H]5[C@H]6O[C@H]6[C@@]6(CC)CC(C(=O)OC)=C7Nc8cc(OC)ccc8[C@@]78CCN5[C@@H]68)cc14)[C@@H]32` was run?
Answer: 25%
